# Results reported in ChEMBL document CHEMBL3988442, “University of Dundee, Small-Polar-MMV Screening Library” (2021).
# In all, about 38,000 compounds went through this assay and about 1,200 (3.2%) showed an effect of 50% or more. The median lay at about -58%. The entries come from a sample that favours strong results as a whole.
# Tested on: Plasmodium falciparum
# Experiment: Calibr Malaria Delayed Death Assay SOP
# Type: functional, organism-based
# Design: scale not given: in the data most compounds retested in dose-response had high values
# Conditions: concentration 4.99e-06 (unit not given; other assays of the set use mol/L)
row,Structure (SMILES),Percent Effect
1,CN(Cc1ccon1)c1nc(-c2ccccn2)nc2c1CCNCC2,75.26%
2,CC1CCN(CCCNS(=O)(=O)Cc2ccccc2F)CC1,25.53%
3,CC1c2ncc(Cn3cccn3)n2CCN1Cc1ccccn1.O=C(O)C(F)(F)F.O=C(O)C(F)(F)F (stereo unspecified),-97.72%
4,O=C(NCc1cccnc1N1CCc2ccccc2C1)c1cc(=O)[nH][nH]1,-96.6%
5,O=C(NCCc1c[nH]c2ccc(F)cc12)C1(n2cnnn2)CCCCC1,0.821%
6,CC(C)CN1CCC(NCCNc2cccnc2)CC1,78.75%
7,CCOC(=O)C1(CCOC)CCN(Cc2nccn2CC)CC1,-18.48%
8,CN(C)C[C@@H]1CN(Cc2ccccc2C#N)C[C@@H]1CO,-49.24%
9,CCn1cc(CNC2CCN(c3c(F)cccc3F)C2)cn1 (stereo unspecified),-15.51%
10,c1ccc(C2CN(C3CC3)CC3(CCN(Cc4cscn4)CC3)C2)cc1 (stereo unspecified),80.59%
11,Cc1ccc(S(=O)(=O)Nc2ccc(C)c(C(=O)O)c2)s1,-129.6%
12,O=S(=O)(NCC(O)c1ccoc1)c1ccc(Br)s1 (stereo unspecified),-179.3%
13,O=C(c1ncccn1)N1C[C@@H]2COC[C@]2(COc2cccnc2)C1,-80.86%
14,CS(=O)(=O)NC1CCN(CCOCc2ccccc2)CC1,2.46%
15,CN(C)C(=O)Cc1ccc(-c2cccc3c2CCNC3)cc1,-89.76%
16,Cc1ccc(C(=O)N2CC(Oc3ccccc3C)C2)s1,-70.19%
17,CN(Cc1cc2cc(F)ccc2[nH]1)C(=O)C1CC(=O)N(C2CC2)C1 (stereo unspecified),-1.915%
18,COc1cccc(CNC(C)c2ccc(-n3ccnc3)cc2)c1OC.Cl (stereo unspecified),16.61%
19,Cc1noc(C)c1CN1C[C@@H]2CCCO[C@@H]2[C@H](Nc2ccccn2)C1.O=C(O)C(F)(F)F.O=C(O)C(F)(F)F,-37.64%
20,O=S(=O)(Cc1ccccc1F)Cc1nnnn1C1CC1,-164.7%
21,COc1cccc(N2C(=O)CC3(CCCNC3)C2=O)c1.Cl (stereo unspecified),-161.5%
22,NC(=O)c1ccc(CN2C(=O)C3(CCNCC3)Nc3ccccc32)cc1,-6.416%
23,CC(=O)NCC1CCCN(Cc2nc(Cc3ccccc3F)no2)C1 (stereo unspecified),-62.96%
24,CC(C)C(N)CNS(=O)(=O)Cc1cccc2cccnc12.Cl (stereo unspecified),3.917%
25,COc1cccc(OC)c1-c1ccnc2cc(CC(=O)N(C)C)nn12,-114.9%
26,CC(C)S(=O)(=O)NCC(Cc1cccc(F)c1)N1CCNC1=O (stereo unspecified),-68.63%

row,Structure (SMILES),Percent Effect
1,Cc1cc(CN(C)c2nc(-c3ccco3)nc3c2CCN(C)CC3)on1,-7.108%
2,CN(Cc1ccccc1)c1ncccc1CNC1CCC1,69.98%
3,CCN1CCN(S(=O)(=O)c2cc(Cl)c(Cl)cc2C)CC1,69.76%
4,O=C(O)C(F)(F)F.O=C([C@@H]1CCO[C@@H]2CCN(Cc3cccs3)C[C@H]21)N1CCCCO1,-36.32%
5,CCC[C@@H]1CN(C(=O)c2conc2-c2ccccc2)C[C@H]1N(C)C,50.45%
6,O=C(CN1CCCC(Cn2cncn2)C1)NCCc1cccs1 (stereo unspecified),-76.44%
7,O=C(NCCc1cc(F)ccc1F)NC(CO)c1ccccc1 (stereo unspecified),-122.1%
8,Cc1ccc(S(=O)(=O)N2CCC(S(C)(=O)=O)CC2)cc1C,-5.803%
9,CC(=O)Nc1cccc(CN2CCCC2C(=O)Nc2nccs2)c1 (stereo unspecified),-76.05%
10,CN1CCNC(=O)C1CC(=O)NCCc1cnn(-c2ccccc2)c1 (stereo unspecified),-54.63%
11,CCCNC(=O)CCC(=O)n1nc(C)c2ccccc21,-0.03666%
12,C[C@]1(O)CN(CCC(N)=O)CC[C@@H]1Oc1cccc(F)c1,-45.94%
13,Fc1cccc(N2CCCC3(CN(Cc4ccco4)CCO3)C2)c1.O=C(O)C(F)(F)F.O=C(O)C(F)(F)F (stereo unspecified),40.81%
14,CC(C)N1CCC(CNC(=O)CCc2cc(F)ccc2F)C1 (stereo unspecified),6.837%
15,CCc1nc(C(=O)N2CCOCC2)nn1-c1ccccc1Cl,-27.32%
16,CCN(CCO)Cc1ccc(Br)c2cccnc12,54.32%
17,Fc1ccc(CN2CCCC3(COCCN(Cc4c[nH]nn4)C3)C2)cc1.O=C(O)C(F)(F)F.O=C(O)C(F)(F)F (stereo unspecified),61.69%
18,Cc1c(C(C)N)cnn1-c1ccccn1 (stereo unspecified),-122.1%
19,COC(=O)N1CCC(NC(=O)N2CCCC2c2ccsc2)CC1 (stereo unspecified),-44.77%
20,Cc1[nH]c(=O)[nH]c(=O)c1CN1CCCC(CCc2ccccc2)C1 (stereo unspecified),-20.63%
21,c1ccc(-c2nc3c(c(NCCCn4cncn4)n2)CCNCC3)nc1,-4.332%
22,O=S(=O)(NCC1(c2cccs2)CCOCC1)c1ccc2c(c1)OCCO2,-63.38%
23,O=C(NCc1ccco1)[C@@H]1CC[C@@H]2[C@@H](CCN2CC2CC2)O1.O=C(O)C(F)(F)F,7.283%
24,CN(Cc1ccccc1)CC(C)(C)NC(=O)c1ccon1,-38.2%
25,CNc1cc(C)nc(N2C[C@@H](C(=O)O)[C@H](C3CC3)C2)n1,-82.68%
26,CSc1nc2ccsc2c(=O)n1CC(=O)N1CCCCC1C (stereo unspecified),-137.7%

row,Structure (SMILES),Percent Effect
1,CCNC(=O)CCN1CCCC1c1cccc2c1OCCO2 (stereo unspecified),51.42%
2,Cc1ccc(S(=O)(=O)N2CCC(N3CCCCC3)CC2)cc1C,64.64%
3,CN(CCO)C[C@@H]1CN(C(=O)c2c(F)cccc2Cl)C[C@@H]1CO,-48.12%
4,COCCCN(C)C1CCCN(Cc2noc(C3CC3)n2)C1 (stereo unspecified),-38.52%
5,O=C(c1ccc(F)c(Br)c1)N1CCCN2CCCC2C1 (stereo unspecified),22.61%
6,Cc1ccc(C)c(Oc2ccc(CNC(=O)C3CCC(=O)N3)cn2)c1 (stereo unspecified),-45.06%
7,CN(C)S(=O)(=O)N1CCCC(c2cccc(Cc3ccc(Cl)cc3)n2)C1 (stereo unspecified),-15.18%
8,Cc1ccccc1C(=O)N1CCO[C@H]2[C@H](OCCN(C)C)CC[C@@H]21.O=C(O)C(F)(F)F,-35.41%
9,CC(C)NC1CC2(CCNCC2)c2cc(F)ccc21.Cl.Cl (stereo unspecified),6.754%
10,COc1c(CNC2CCc3cc(Cl)ccc32)c(C)nn1C (stereo unspecified),17.62%
11,CCOCCN1CCN(CC(O)c2ccc(C(F)(F)F)cc2)CC1 (stereo unspecified),21.93%
12,CCn1nnc2c1C(COC)CN(C(=O)Cc1ccccn1)C2 (stereo unspecified),-16.62%
13,Cc1ccc(N2CCN(C(=O)CCc3ccc(O)cc3)CC2=O)cc1,-38.56%
14,Cc1cc(N(Cc2ccccc2F)C2CC2)n2nc(C(F)(F)F)nc2n1,-0.7756%
15,Cc1nc(NCCC23CCCN2CCC3)cc(C2CCCNC2)n1 (stereo unspecified),-30.47%
16,Cc1[nH]c(=O)[nH]c(=O)c1CN1CCCC(CCc2c(F)cccc2F)C1 (stereo unspecified),-50.25%
17,Cc1cc(F)ccc1N1CCC(N2C[C@@H](C)[C@@](C)(O)C2)CC1,37.17%
18,Cc1cnn(CCC(=O)N2CCCN(c3ccccc3C#N)CC2)c1,-36.97%
19,CN(Cc1ccccc1)c1ncccc1CNC(=O)c1ccnn1C,-17.51%
20,Cc1c[nH]c(CN2CCC3(CCCN(Cc4ccc(F)c(F)c4)C3)C2)n1 (stereo unspecified),79.41%
21,Cc1ccsc1CN(CCN(C)C)C(=O)c1cc2ccccc2[nH]1,-0.6518%
22,Cc1ccccc1C(=O)N1CCCn2cnc(CN3CCCC3=O)c2C1,-111.5%
23,CCOc1ccc(-c2c(C#N)c(N)nc3c2COCC3)cn1,-92.51%
24,CCOc1ccccc1-c1noc(CN2CCCC(O)C2)n1 (stereo unspecified),-111.8%
25,CC(NC(=O)Cn1ccc2sccc2c1=O)c1ccccc1 (stereo unspecified),-76.67%
26,CS(=O)(=O)CC(=O)N1C[C@H]2CCC[C@@]2(COCc2ccncc2)C1.O=C(O)C(F)(F)F,-43.79%

row,Structure (SMILES),Percent Effect
1,CN(Cc1ccccc1O)CC1CCCN(CCc2ccc(Cl)cc2)C1 (stereo unspecified),-82.77%
2,N[C@H]1CN(Cc2cnc(N3CCCC3)nc2)C[C@@H]1C1CC1,-9.289%
3,O=C(c1ccsc1)N1CCC2(CC1)CCN(S(=O)(=O)C1CC1)CC2,5.88%
4,Cc1nc(CN2CCC3(CC2)C(=O)N(C)CCN3C)cs1.O=C(O)C(F)(F)F.O=C(O)C(F)(F)F.O=C(O)C(F)(F)F,-106.3%
5,CO[C@H]1CC[C@H]2[C@H]1OCCN2C(=O)c1nn(C)c2ccccc12,-87.32%
6,COc1ccc(CN2C[C@H]3CCC[C@@H](CN(C)C)[C@H]3C2)cn1.O=C(O)C(F)(F)F.O=C(O)C(F)(F)F,48.48%
7,Cn1nc(CO)c2c1CCN(c1ncnc3c1CCNC3)C2,-81.19%
8,CCN(C)Cc1cccc(CNC(=O)NCCc2ccccn2)c1,-13.41%
9,CN(c1ncccc1CNCc1ncc[nH]1)C1CCCCC1,37.42%
10,N#Cc1cccc(CN2CCn3cc(Cn4cccn4)nc3C2)c1.O=C(O)C(F)(F)F.O=C(O)C(F)(F)F,78.59%
11,COc1ccc(NC(=O)Cn2nc(C)c(C(C)=O)c2C)cc1,89.56%
12,COCC(=O)N1CCCN(Cc2cc(C(C)C)no2)CC1,-33.31%
13,CSCC(=O)NCc1cc(Br)ccc1OC(F)F,-97.53%
14,CC(NCCNS(=O)(=O)c1cccc(Cl)c1)C1CCOCC1 (stereo unspecified),24.26%
15,Cc1nc2ccccc2n1Cc1cc(C(=O)N(C)C2CCOC2)n[nH]1 (stereo unspecified),-89.66%
16,COCC(=O)N1CCC2(CCN(Cc3ccc(C)cc3)CC2)CC1.O=C(O)C(F)(F)F,-23.78%
17,Cc1ccccc1C1(CN)CCCCC1,91.14%
18,Cc1ccccc1-n1cc(CNc2ncnc3c2CCNCC3)cn1,25.52%
19,CCN1CCCC(C)(C(=O)NCc2nccn2Cc2ccccc2)C1 (stereo unspecified),29.31%
20,CN1CCc2cc(C(CNS(=O)(=O)c3cccs3)N3CCCC3)ccc21 (stereo unspecified),13.73%
21,O=C(C1CCC1)N1CCC(C(=O)N2CCC(c3ccc(F)cc3)C2)CC1 (stereo unspecified),-81.93%
22,CN(Cc1ncc(C(C)(C)C)o1)C1CCCN(c2cccnn2)C1 (stereo unspecified),-55.67%
23,CC(=O)N(Cc1noc(C)n1)C1CCN(CC2CCCC2)C1 (stereo unspecified),-72.7%
